Measured values: PubChem BioAssay (Tox21)
The source made the active and inactive calls. Entries that show only a call come without a potency. The call rests on the fitted dose curve.

Assay: qHTS assay to identify small molecule agonists of the sonic hedgehog signaling (Shh) pathway (AID 1259368);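 further: NIH/3T3-derived 3T3Gli1-Luc cells carrying a stable Gli1-driven firefly luciferase reporter; nearly all actives have a fitted effect of over 15% in size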
Conditions: NIH/3T3 Gli1-Luc reporter, luciferase, 24 h; series mostly up to 92.4 µM
Excerpt: National Center for Advancing Translational Sciences [NCATS]
NIH Chemical Genomics Center [NCGC]
U.S. Environmental Protection Agency [EPA]
National Institutes of Environmental Health Sciences [NIEHS]
National Toxicology Program [NTP]
The sonic hedgehog (Shh) pathway is essential for normal embryonic development. Dysregulation of the Shh pathway can cause severe developmental defects in organs. Therefore chemicals that interfere with the pathway are potential developmental toxicants. A cell line designated 3T3Gli1-Luc (DMB/OARSA/CFSAN/FDA, Laurel, MD), a NIH/3T3 derived clone containing stably integrated Gli1-Luc reporter is used to detect chemical interference of the Shh pathway, by changes in the expression of the firefly Luc gene under the control of the Gli1 transcriptional response element. This cell line was used to screen Tox21 libraries for identifying and prioritizing the potential developmental toxicants that interfere Shh pathway.
3T3 Gli1-Luc cells were dispensed at 2,000 per well in 5uL of culture medium into white solid bottom 1536-well plates (Greiner Bio-One, Monroe, NC) using a Multidrop Combi (Thermo Scientific, Waltham, MA) dispenser. The assay plates were incubated at 37 C and 5% CO2 for 4hr, and then 23nL of compounds dissolved in DMSO and positive control were transferred using a Pintool station (Wako, San Diego, CA). The assay plates were incubated at 37C and 5% CO2 for 24hr. For luciferase read, 4uL of Amplite Luciferase reporter gene assay reagent (AAT Bioquest, Inc. Sunnyvale, CA) was added to each well of the assay plates using Flying Reagent Dispenser (FRD, Aurora Discovery, San Diego, CA) and incubated at room temperature for 30min. The luminescence signal was measured using a ViewLux plate reader (Perkin Elmer, Shelton, CT).

Compound	Potency
N=C1N=C(N)c2ccccc21	inactive
CCN(CCC#N)c1ccc(N=Nc2c(Cl)cc([N+](=O)[O-])cc2Cl)cc1	inactive
NC(=O)C1(N2CCCCC2)CCN(CCCN2c3ccccc3CCc3ccc(Cl)cc32)CC1	inactive
COc1cc(-c2ccc(N=C=O)c(OC)c2)ccc1N=C=O	inactive
CCCCCCCCCCCCCC[P+](CCCC)(CCCC)CCCC (tested in a mixture with another compound)	inactive
CC(=O)N1CCN(c2ccc(OC[C@H]3CO[C@](Cn4ccnc4)(c4ccc(Cl)cc4Cl)O3)cc2)CC1	inactive
CCCCC(CC)COP(=O)(O)OCC(CC)CCCC (stereo not given)	inactive
CNc1ccc(O)cc1	inactive
CCC(C)Nc1ccc(NC(C)CC)cc1 (stereo not given)	inactive
Oc1cccc2cc3cccc(O)c3c(O)c12	inactive
O=C(Nc1ccc(Oc2ccc(Cl)cc2)c(Cl)c1)c1cc(I)cc(I)c1O	inactive
N/C(=N\N=C\c1ccc(Cl)cc1)N/N=C/c1ccc(Cl)cc1	inactive
Cc1cccc(S(=O)(=O)O)c1C	inactive
CCCN(CCC)c1c([N+](=O)[O-])cc(C(F)(F)F)c(N)c1[N+](=O)[O-]	inactive
O=C(OCC1CO1)C1CCCCC1C(=O)OCC1CO1 (stereo not given)	inactive
c1ccc(CSCc2ccccc2)cc1	inactive
CCCCCCCCCCCCCCCCCC[N+](C)(C)Cc1ccccc1	inactive
O=C1CCCCCN1SSN1CCCCCC1=O	inactive
CN(C)CCCOC1(Cc2ccccc2)CCCCCC1	inactive
C[C@]12CCC(=O)C=C1CC[C@@H]1[C@@H]2[C@@H](O)C[C@@]2(C)[C@H]1CC[C@]2(O)C(=O)COC(=O)CCC(=O)O	inactive

Compound	Potency
CCCCCCCCCCCCCCCC(=O)OC[C@H](O)[C@H]1OC(=O)C(O)=C1O	inactive
Cn1cc(C(=O)[C@@H]2CCc3nc[nH]c3C2)c2ccccc21	inactive
C=CC(=O)OCC(CO)(COC(=O)C=C)COC(=O)C=C	inactive
CC(C)(C)CC(C)(C)c1ccc(O)c(Cc2ccc(Cl)cc2Cl)c1	inactive
CC[C@@]1(O)C(=O)OCc2c1cc1n(c2=O)Cc2cc3c(CN(C)C)c(O)ccc3nc2-1	inactive
CC(=O)S[C@@H]1CC2=CC(=O)CC[C@]2(C)[C@H]2CC[C@@]3(C)[C@@H](CC[C@@]34CCC(=O)O4)[C@H]12	inactive
CCCCC(CC)CN=C(N)NC(N)=NCCCCCCN=C(N)NC(N)=NCC(CC)CCCC (stereo not given)	inactive
N=C1C=CC(=C(c2ccc(N)cc2)c2ccc(N)cc2)C=C1	inactive
O=c1c(-c2ccccc2)c1-c1ccccc1	inactive
CS(=O)(=O)CCNCc1ccc(-c2ccc3ncnc(Nc4ccc(OCc5cccc(F)c5)c(Cl)c4)c3c2)o1	inactive
CC[C@@]1(O)C(=O)OCc2c1cc1n(c2=O)Cc2c-1nc1ccccc1c2/C=N/OC(C)(C)C	inactive
COc1cccc(N)c1	inactive
O=C(OCC(COC(=O)c1ccccc1)(COC(=O)c1ccccc1)COC(=O)c1ccccc1)c1ccccc1	inactive
N=C1N=C(N)c2cc3ccccc3cc21	inactive
CCCCCCCCOC(=O)c1ccc(O)cc1	inactive
OCCN(CCO)c1nc(N2CCCCC2)c2nc(N(CCO)CCO)nc(N3CCCCC3)c2n1	inactive
CC(C)C(C)(C)C(C)(C)C(C)(C)S	inactive
CC(C)c1ccc2c(c1)CC[C@H]1[C@](C)(CN)CCC[C@]21C	inactive
CC[C@H](c1ccc(O)cc1)[C@@H](CC)c1ccc(O)cc1	inactive
CCCC(c1cc(C(C)(C)C)c(O)cc1C)c1cc(C(C)(C)C)c(O)cc1C	inactive
